Test results reported in ChEMBL document CHEMBL4513216, “Probing the Open Global Health Chemical Diversity Library for Multistage-Active Starting Points for Next-Generation Antimalarials” (ACS Infect Dis, 2020).
Out of some 65,000 compounds screened, about 2,100 (3.2%) showed an effect of 50% or more. The median lay at about -52%. The full list was thinned out, with strong results kept by preference.

tested on: Plasmodium falciparum; assay: Screen against P. falciparum Asexual Blood Stage (ABS), at 5uM; type: functional, Dd2; details: tested at 5 uM

Row | SMILES | INHIBITION [%]
1 | CCC(=O)N1CCC2(CC1)C(=O)N(Cc1cccnc1)CCN2C | 0.961
2 | c1cc(-c2n[nH]cc2-c2ccnc(N3CCCCCC3)n2)ccn1 | 78
3 | Fc1ccccc1C1(CNC2CCOC3(CCOCC3)C2)CCCC1 (centres undefined) | 76.3
4 | COc1cccc2c(=O)n(C3CCNCC3)cnc12 | -104
5 | CC(C)Nc1cc(-c2c[nH]nc2C2CCN(C(=O)C3CC3)C2)ccn1 (centres undefined) | 80.9
6 | CCN(CC)CCN1CCO[C@H]2[C@@H](OCc3ccncc3)CC[C@@H]21 | -18.1
7 | CC1CN(Cc2ccccc2)CCCN1CCNS(C)(=O)=O (centres undefined) | 71.7
8 | CCS(=O)(=O)N1CCc2c(CN3CCOCC3)cncc2C1 | -10.2
9 | Cc1cc(C)nc(C2CCCNC2)n1 (centres undefined) | -66.3
10 | CCOCCN1CCN(CC(O)c2cc(Cl)ccc2Cl)CC1 (centres undefined) | 78.5
11 | Cc1noc(C)c1C(=O)N1CCC2(CC1)c1nc[nH]c1CCN2C | -42.4
12 | c1cnc(N2CC3(CCN(Cc4cccnc4)C3)C2)nc1 | -85.5
13 | CCN1CCC2(CCC1=O)CN(c1ccnc(SC)n1)CCN2C (centres undefined) | -44.5
14 | Oc1ccc(Cl)cc1CNCc1ccccc1Cl | 76.4
15 | O=C(C1CCOCC1)N1C[C@@H]2CC[C@H]1CN(Cc1ccncc1)C2 | -111
16 | Cn1cc(CN2C[C@@H]3[C@@H](C2)OCC(=O)N3Cc2ccncc2)cn1 | -72.9
17 | FC1(F)CCNCC12CCN(c1ccccn1)C2 (centres undefined) | 58.6

Row | SMILES | INHIBITION [%]
18 | Cc1nc(CN2CCCC2Cn2ccnc2C(C)C)nc2ccccc12 (centres undefined) | 77.3
19 | c1ccc(OC[C@]23COC[C@H]2CN(C2CCOCC2)C3)nc1 | 2.04
20 | Cc1nc(CN2CC[C@H]3[C@H]2CCN3c2ncccn2)cs1 | -38
21 | CCC1CCCCN1CCc1ccncc1 (centres undefined) | -81.4
22 | CC(C)c1nccc([C@@H]2C[C@@H]3CCN(Cc4ccco4)C[C@H]3O2)n1 | -12.5
23 | c1cnc(N2CCCC3(CCN(Cc4cccs4)C3)C2)nc1 (centres undefined) | 40.4
24 | Cc1cnn(CCCNCc2csc(COc3ccccc3)n2)c1 | 70.9
25 | CN(C)CC(=O)N1C[C@H]2CCC[C@@]2(COc2ccccn2)C1 | 84.9
26 | CO[C@H]1CCN(Cc2ccccn2)[C@@H]2CN(Cc3ccco3)C[C@H]12 | 67.7
27 | Fc1cnc(N2CC3(CCN(Cc4ccsc4)C3)C2)nc1 | 3.41
28 | O=C(c1cnccn1)N1CCN2C[C@H](Oc3cccnc3)C[C@H]2C1 | -106
29 | CN(C)CCN(C(=O)Cc1ccc2c(c1)OCCO2)C1CCN(C)CC1 | -48.3
30 | COCCN1CCN(c2ccc(C)nn2)Cc2ccc(C)nc21 | -54.8
31 | Cc1cccc(CO[C@@H]2CC[C@H]3[C@H]2OCCN3Cc2ccsc2)n1 | -46.8
32 | c1ccc(CN2CC[C@H]3CO[C@H](CNc4ncccn4)[C@H]3C2)nc1 | -30.4
33 | O=C(C1CCCCC1)N1C[C@@H]2CCNC[C@@H]21 | 9.5
34 | O=C(O)[C@H]1CN(Cc2ccccc2)C[C@@H]1C(=O)c1ccccc1 | -40.5
